Compounds without any hit were thinned out: in the full panel of roughly 79,000, 15% have a hit. Unmarked numbers belong to inactive results. Active and inactive are the calls of the source. Rule as the data show it: active = growth inhibition above about 70%; inactive = the rest.

Assay [1] can be described thus: NCI Yeast Anticancer Drug Screen. Data for the rad50 strain (AID 155).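 Also: 0% = growth of vehicle-only cultures of the same strain.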 Conditions: S. cerevisiae rad50 strain growth inhibition; at 50.0 µM; stronger effect = higher value. An outline of the steps:
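Vehicle-treated cultures provide the reference for the growth inhibition reported for compound-exposed, repair-deficient yeast.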

Assay [2] in a line: NCI Yeast Anticancer Drug Screen. Data for the mec2-1 strain (AID 157). Conditions: S. cerevisiae mec2-1 strain, at 50.0 µM, stronger effect = higher value. An outline of the steps: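 Strain: mec2-1 (DNA repair/cell cycle alteration). Compound exposure, then growth measured; inhibition expressed relative to vehicle.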
Assay [3] in a line: NCI Yeast Anticancer Drug Screen. Data for the sgs1 mgt1 strain (AID 161).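 Also: 0% = growth of cultures given vehicle only.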 Conditions: S. cerevisiae sgs1 mgt1 strain, at 50.0 µM, stronger effect = higher value. Put shortly:
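Test agents were incubated with a DNA-repair-mutant yeast strain. Growth was then read and compared against vehicle-treated controls.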

Assay [4] can be described thus: NCI Yeast Anticancer Drug Screen. Data for the bub3 strain (AID 167). Conditions: S. cerevisiae bub3 mutant strain, at 50.0 µM, stronger effect = higher value. Put shortly:
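Mutant yeast screening strain plus compound; vehicle-treated cultures serve as the 0% inhibition reference.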

The nature of assay [5]: NCI Yeast Anticancer Drug Screen. Data for the mlh1 rad18 strain (AID 175). The settings on record: S. cerevisiae mlh1 rad18 strain growth inhibition; at 50.0 µM; stronger effect = higher value. An outline of the steps: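 Read-out is yeast growth inhibition, calculated against vehicle-only controls. The compound was applied to a strain engineered with DNA damage repair alterations.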

Assay [6] in a line: NCI Yeast Anticancer Drug Screen. Data for the cln2 rad14 strain (AID 165).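 Also: 0% = growth equal to vehicle treated cultures.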 The settings on record: S. cerevisiae cln2 rad14 strain, at 50.0 µM, stronger effect = higher value. Put shortly:
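Compounds are applied to the cln2 rad14 yeast strain, and growth is then compared with that of vehicle-treated cultures to give inhibition.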

Take `COc1cc(OC)c(N=Nc2c(O)n(C)c(=O)n(C)c2=O)cc1Cl`: the growth inhibition is 6.45% in assay [1]; -17.8% in assay [2]; 14.6% in assay [3]; 10.6% in assay [4]; 1% in assay [5].

Consider `CCC(CC)CC1CCCCC1=O` (stereo not given), for which the growth inhibition is 1.3% in assay [1]; -5.25% in assay [2]; -6.25% in assay [3]; -20.6% in assay [4]; -7.65% in assay [5].

With `CCN(CC)CCCC(C)Nc1c2ccccc2nc2cc(Cl)cc(Cl)c12` (stereo not given), the growth inhibition in assay [1] is 17.6%; in assay [2] it was 4.15%; in assay [3] it was 3.1%; in assay [4] it was 9.6%; in assay [5], 26.8%.

`O=C1OC(=O)C2C3C=CC(C3)C12` (stereo not given): the growth inhibition in assay [1] was 17.2%; in assay [2], -5.35%; in assay [3] it was 23.1%; in assay [4] it was -1.45%; in assay [5], 21.4%.

With `Cc1ccc(S(=O)(=O)NNC(=O)c2cc(C(=O)NNS(=O)(=O)c3ccc(C)cc3)c(C)nc2C)cc1`, the growth inhibition in assay [1] is -1.95%; in assay [2] it was 5.3%; in assay [3], 6.9%; in assay [4], 8.3%; in assay [5], -7.8%.

In the case of `CC(=O)CC1CCC(CC(C)=O)CC1` (stereo not given), the growth inhibition in assay [1] was 13.1%; in assay [2], 7.2%; in assay [3] it was -13.3%; in assay [4], -4.1%; in assay [5], -23.5%.

Consider `Nc1nc2c(-c3ccc([N+](=O)[O-])cc3)nnn2c2ccccc12`, for which the growth inhibition in assay [1] is 12.7%; in assay [2], 5.5%; in assay [3], 37%; in assay [4], 22.2%; in assay [5], 25.3%.

As to `CCC(Oc1ccc(OC)c2c1C(=O)CCC2)C(=O)O` (stereo not given), the growth inhibition in assay [1] is 5.95%; in assay [2] it was 1%; in assay [3], -18.9%; in assay [4], -0.85%; in assay [5], 7.55%.

For `CC(C)C(CC1CCCCC1)C(C)O` (stereo not given), the growth inhibition was -7.65% in assay [1]; -0.45% in assay [2]; -14.6% in assay [3]; -14.4% in assay [6]; -17.6% in assay [5].

Take `O=C(O)C(O)(C1CCCCC1)C1CCC2CCC3CCCC1C32` (stereo not given): the growth inhibition in assay [1] is 5.4%; in assay [2], 9.4%; in assay [3], 20.1%; in assay [4], -11.2%; in assay [5], 14.8%.

Regarding `CCOC(=O)/N=[N+](\[O-])c1ccccc1`, the growth inhibition in assay [1] is 64.5%; in assay [2], 46.9%; in assay [3], 57.6%; in assay [4], 41.5%; in assay [5], 86.8% (active).

Take `COc1cc(OC)c(N=Nc2c(C)nc(N)nc2-c2ccccc2)cc1Cl`: the growth inhibition in assay [1] is 44.6%; in assay [2] it was 5.45%; in assay [3] it was 19.2%; in assay [4], 4.6%; in assay [5], 23.9%.

Take `COc1ccc(/C=N/N2CN(C(C)C(=O)O)B(NC34CC5CC(CC(C5)C3)C4)N=C2N)cc1OC` (stereo not given): the growth inhibition in assay [1] was -16.6%; in assay [2], -14.2%; in assay [3], 10.3%; in assay [4] it was 1.3%; in assay [5], -6.4%.

Take `C=C(C)c1ccc2c(c1)C(=O)C[C@@H]1[C@](C)(C#N)CCC[C@]21C`: the growth inhibition in assay [1] was -19.9%; in assay [2], -16.3%; in assay [3], 32.2%; in assay [4], 46.9%; in assay [5] it was -33.9%.

Regarding `Cc1ccc(/C(C#N)=C/c2ccccc2)cc1`, the growth inhibition in assay [1] is 32.8%; in assay [2] it was 26.4%; in assay [3] it was 21%; in assay [4], 18.8%; in assay [5], 9.65%.

As for `COC(=O)c1nc[nH]c1C(=O)OC`, the growth inhibition was 10.2% in assay [1]; -25.9% in assay [2]; 15.8% in assay [3]; -0.8% in assay [4]; 12.6% in assay [5].

`CC12CCC(C1)C(C)(C)/C2=N\O` (stereo not given): the growth inhibition in assay [1] is -16.2%; in assay [2], -13.8%; in assay [3] it was 2.55%; in assay [4], 0.05%; in assay [5] it was 2.65%.

On to `CCCS(=O)(=O)CCCCCCCCCCC(=O)O`, for which the growth inhibition in assay [1] is -5.45%; in assay [2], -11.4%; in assay [3], -7.8%; in assay [4], -7.15%; in assay [5], -6.2%.

As to `O=[N+]([O-])c1ccc(N/N=C/C2CC=CCC2)c([N+](=O)[O-])c1` (stereo not given), the growth inhibition in assay [1] was 7%; in assay [2], -6.8%; in assay [3], -8.55%; in assay [4], -5.65%; in assay [5], 5.25%.

Consider `CNc1ccccc1C(=O)N/N=C/C1CCCCC1`, for which the growth inhibition in assay [1] is 0.6%; in assay [2] it was -2.65%; in assay [3], 16.6%; in assay [4] it was 9.85%; in assay [5], 8.35%.

With `CN(CCC1(C)C(=O)CCc2ccccc21)Cc1ccccc1` (stereo not given), the growth inhibition in assay [1] was 12.9%; in assay [2], 21.8%; in assay [3], 22.8%; in assay [4] it was 14.1%; in assay [5] it was 17.1%.

Take `C[C@@H]1C[C@H]2[C@@H]3CCC4=CC(=O)C=C[C@]4(C)[C@@]3(F)[C@@H](O)C[C@]2(C)[C@@]1(O)C(=O)CO`: the growth inhibition is 11.8% in assay [1]; -22.3% in assay [2]; -16.2% in assay [3]; -5.1% in assay [4]; 28.1% in assay [5].

As to `CCCCCCC(/C=N/Nc1ccccn1)=C\c1ccccc1`, the growth inhibition in assay [1] was -5.05%; in assay [2], -0.95%; in assay [3] it was 2.55%; in assay [4] it was -4.1%; in assay [5] it was -21.9%.

Turning to `CCc1c(CO)cnc(C)c1OP(=O)(O)O`, the growth inhibition in assay [1] was -33.5%; in assay [2], -39.5%; in assay [3] it was -18.1%; in assay [4], -39.6%; in assay [5] it was -22.6%.

(Values after PubChem BioAssay (NCI).)
